# According to PubChem BioAssay:
# Several values for one entry are separate records, joined by “and”; a condition that tells them apart may be missing. Equal values may be shown once. Values without a mark were called inactive. How the calls were made is not given here.
# Tested on: Aerobactin synthetase IucA (Klebsiella pneumoniae hvKP1)
# Assay: Biochemical IucA enzyme inhibition primary screen of the Spectrum library (AID 1346200);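 further: 100% = wells without compound and 0% = wells lacking enzyme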
# Conditions: malachite green pyrophosphate, A620, at 8 µM, active compounds read low
row,Compound,activity remaining
1,CS(=O)(=O)CCCCN=C=S,101%
2,Cc1cc(=O)n(-c2ccccc2)n1C,110%
3,CCOc1nc2cccc(C(=O)OC(C)OC(=O)OC3CCCCC3)c2n1Cc1ccc(-c2ccccc2-c2nn[nH]n2)cc1 (stereo not given),104%
4,COC(=O)C1=C(C)NC(C)=C(C(=O)OCC(C)C)C1c1ccccc1[N+](=O)[O-] (stereo not given),118%
5,CCCCOc1ccc(C(=O)CCN2CCCCC2)cc1,96.6%
6,CC(C)(S)C(N)C(=O)O (stereo not given),128%
7,O=C(O)c1cc(=O)c2ccccc2o1,110%
8,CC1O[C@@H](Oc2c(-c3ccc(O)c(O)c3)oc3cc(O)cc(O)c3c2=O)[C@H](O)[C@H](O)[C@H]1O (stereo not given in full),111%
9,NCCC(=O)N[C@@H](Cc1cnc[nH]1)C(=O)O,106%
10,COc1cc(C)c(C(=O)Oc2cc(C)c(C(=O)O)c(O)c2C)c(OC)c1C,91.1%
11,COC1C=CC23c4cc5c(cc4CN(C[C@H]2O)[C@@H]3C1)OCO5 (stereo not given in full),110%
12,Cc1cc(O)cc(O)c1C(=O)O,113%
13,COc1ccc2cc1Oc1ccc(cc1)C[C@H]1c3cc(c(OC)cc3CCN1C)Oc1c(OC)c(OC)cc3c1[C@H](C2)N(C)CC3,108%
14,CCOC(=O)[C@H](CCc1ccccc1)N[C@@H](C)C(=O)N1CCC[C@H]1C(=O)O,113%
15,O=c1cc(-c2ccccc2)oc2cc(O)cc(O)c12,118% and 119%
16,CCC(C)(C)C(=O)O[C@H]1C[C@@H](C)C=C2C=C[C@H](C)[C@H](CC[C@@H]3C[C@@H](O)CC(=O)O3)[C@H]21,106%
17,Clc1ccc(C(Cn2ccnc2)OCc2ccsc2Cl)c(Cl)c1 (stereo not given),109%
18,O=C(/C=C/c1ccccc1)c1ccc(O[C@@H]2O[C@H](CO)[C@@H](O)[C@H](O)[C@H]2O)cc1O,116%
19,CC1/C(=N/O)C[C@@H]2C[C@H]1C2(C)C (stereo not given in full),110%
20,COc1c2ccccc2nc2occc12,115%

row,Compound,activity remaining
1,COc1ccc(-c2cc(=O)c3c(O)c(OC)c(OC)c(OC)c3o2)cc1,93%
2,COc1cc(O)c2c(=O)cc(-c3ccc(OC)c(-c4c(O)cc(O)c5c(=O)cc(-c6ccc(O)cc6)oc45)c3)oc2c1,118%
3,CC(=O)/C=C\[C@@H]1[C@@]2(C)CCCC(C)(C)C2CC[C@@]1(C)O (stereo not given in full),95.5%
4,Cc1ccc(S(=O)(=O)NC(=O)NN2CC3CCCC3C2)cc1 (stereo not given),121%
5,COc1cc(S(C)=O)ccc1-c1nc2ncccc2[nH]1 (stereo not given),108%
6,CCN(CC)CCOc1ccc2c(c1)C(=O)c1cc(OCCN(CC)CC)ccc1-2,118%
7,CC(=O)O[C@@H]1c2c(ccc3ccc(=O)oc23)OC(C)(C)[C@@H]1OC(=O)CC(C)C,103%
8,COc1ccnc(CS(=O)c2nc3ccc(OC(F)F)cc3[nH]2)c1OC (stereo not given),127%
9,CC(=O)O[C@@H]1CC2C(C)(C)C(=O)[C@@H]3O[C@@H]3[C@]2(C)C2CC[C@]3(C)C(=CC(=O)O[C@H]3c3ccoc3)[C@@]21C (stereo not given in full),99.4%
10,O=c1[nH]c(=O)n(C2C[C@@H](O)[C@@H](CO)O2)cc1F (stereo not given in full),120%
11,CC(=O)O[C@@H]1CC2C(C)(C)C(=O)C3OC3[C@]2(C)C2CC[C@@]3(C)[C@H](c4ccoc4)OC(=O)C4OC43[C@@]21C (stereo not given in full),101%
12,CC(=O)Oc1ccc2c(c1)CCC1C2CC[C@@]2(C)C1CC[C@@H]2OC(C)=O (stereo not given in full),120%
13,CC1(C)S[C@@H]2[C@H](NC(=O)[C@H](C(=O)O)c3cccs3)C(=O)N2[C@H]1C(=O)O,102%
14,C[C@H](N)[C@H](O)c1cccc(O)c1,115%
15,Cc1nc(N)cc(C[n+]2csc(CCO)c2C)n1,83.3%
16,COc1c(OC)c2occc2c2oc(=O)ccc12,122%
17,Cc1cc2nc3c(=O)[nH]c(=O)nc-3n(CC(O)C(O)C(O)CO)c2cc1C (stereo not given),106%
18,C/C=C\C1=C(C(=O)O)N2C(=O)C(NC(=O)C(N)c3ccc(O)cc3)C2SC1 (stereo not given),115%
19,CCCCOc1ccc(CC(=O)NO)cc1,80.8%
20,C=C1CC[C@H](O)C/C1=C/C=C1\CCC[C@]2(C)C([C@H](C)/C=C/[C@H](C)C(C)C)CC[C@@H]12 (stereo not given in full),107%
